The record followed here is PubChem BioAssay AID743279 (National Center for Advancing Translational Sciences (NCATS), 2014).

Out of some 360,000 compounds screened, about 17,000 (4.7%) were called active. Roughly 5% stayed inconclusive and do not appear here. This is one part of a sample in which actives are shown more often than they occur. Unmarked numbers belong to inactive results. No stated cut-off is given here; in the data, active means activity change below about -50%; inconclusive means mostly about -30% to -49%; inactive means weaker than that.
On the % scale 0 is the no-effect control and ±100 the full control effect.

The nature of the assay: qHTS for Inhibitors of Inflammasome Signaling: IL-1-beta AlphaLISA Primary Screen. The following applies: THP-1 LPS/ATP IL-1B secretion, 16 h; at 57.5 µM, hits give low values. Put shortly:
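Secreted IL-1B measured by AlphaLISA bead assay after 16 h compound exposure of THP-1 cells; compounds (final up to 57.5 uM) added 1 h before LPS (250 ng/mL) and ATP (1.25 mM) stimulation; lower signal means less secretion.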
For `COc1ccc(NS(=O)(=O)c2ccc(NC(=S)NC(=O)/C=C/c3ccc(C)cc3)cc2)nn1`, the activity change was -26.8%.

For `O=S(=O)(Nc1cc(Cl)ccc1N1CCOCC1)c1ccccc1Cl`, the activity change was -27.8%.

For `CC(=O)Nc1ccc(NC(=O)c2ccc3c(c2)C(=O)N(c2ccccc2C)C3=O)cc1`, the activity change is 0%.

`O=C(/C=C/c1ccco1)NC(=S)Nc1ccccc1Br`: the activity change was -18.4%. The figure for `COc1ccccc1CNC(=O)COC(=O)CNS(=O)(=O)c1ccc(NC(C)=O)cc1` is 32.4%; for `CC1(C(=O)NS(=O)(=O)c2cccs2)CCN1C(=O)Cc1ccc(-c2ccccc2)cc1` (configuration not stated) it is 5.64%.

For `O=C(CN1CCC(O)(c2ccccc2)CC1)Nc1ccc2c(c1)OCCO2`, the activity change is -25.5%. Turning to `CCCC(=O)N1CCC1(C)C(=O)NS(=O)(=O)c1ccc(Cl)cc1` (configuration not stated), the activity change was 26%. The result for `O=C(OCc1cn(-c2ccc(Cl)c(Cl)c2)nn1)c1ccccc1Cl` reads -2.76%; that for `O=C(CCl)Nc1cccc(CP(=O)(c2ccccc2)c2ccccc2)c1`, -99.8% (active). The result for `CSC1=NN(c2ccccc2)CN(c2ccccc2)N1C` reads -27.8%; that for `O=C(COC(=O)c1cncc(Br)c1)Nc1ccc(S(=O)(=O)N2CCOCC2)cc1`, -5.39%; that for `Cc1ccccc1C(OCCN(C)C)C1CCCCC1` (configuration not stated), -55.7% (active). Take `Clc1ccc(Nc2ccc3ccccc3n2)cc1`: the activity change is -15.6%. On to `COc1cc(C(=O)NCC2(c3ccccc3)CCCC2)ccc1OC(C)C`, for which the activity change is -0.814%.

For the molecule `O=C(c1ccc(Cl)c([N+](=O)[O-])c1)N1CCN(c2ccccc2)CC1`, the activity change was -26.9%. The result for `CCNC(=O)c1ccc(OCC(=O)Nc2ccc(F)cc2)c(OC)c1` reads -5.56%; that for `CC1(C)Cc2ccccc2-c2nc(CN3CCOCC3)[nH]c(=O)c21`, 0%; that for `Cc1ccc(O)c(-c2cc(C(=O)Nc3c(C)n(C)n(-c4ccccc4)c3=O)[nH]n2)c1`, 0%. Take `CCOC(=O)CC1COCCN1C(=O)c1cc(COc2ccc(F)c(F)c2)on1` (configuration not stated): the activity change is 64.4%.

With `CCCc1nnc(NC(=O)CCC(=O)N2CCN(S(=O)(=O)c3ccc(OC)cc3)CC2)s1`, the activity change was -1.97%. The result for `O=c1[nH]c2ccccc2n1C1CCN(CCOc2ccccc2)CC1` reads -51.9% (active); that for `C#CCOc1ccc(/C=C2/C(=O)ON=C2C)cc1OCC`, -87.9% (active).

Consider `CCCCCCSc1ccc([C@@H]2[C@@H]3C(=O)N(CC)C(=O)[C@@H]3[C@]3(C(=O)OC)CCCCN23)cc1OC`, for which the activity change was -74.8% (active). The figure for `C=CCC1(C(=O)N(C)Cc2ccccc2)CCN(C(=O)OC(C)(C)C)CC1` is -21.2%.

On to `Cc1ccc(C(=O)Nc2ccccc2-c2ccccc2)cc1S(=O)(=O)Nc1ccccc1`, for which the activity change was -69.2% (active). With `CC(C)c1cc(C(=O)NC2CCCCCC2)c2ccccc2n1`, the activity change was 0.331%.
